HSF1 inh: HSF1 inhibitors in luciferase reporter cells, primary screen, cell-based, NIH3T3, luminescence; NIH3T3-HGL HSE-luciferase, MG132-induced, luminescence 8 h; hits give low values; activity change, negative = inhibition, % at 7.5 µM (by protocol); hit rate 0.77% among 300,000;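 active = more than half of replicate wells show activity change below -50%, luminescence cut by over half; inconclusive = some wells, but at most half, below -50%; inactive = no replicate well below -50%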;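 also: luciferase reports HSF-1 transcriptional activity via heat shock element; 0% = median of DMSO wells and -100% = zero luminescence signal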
HSF1 activator: HSF-1 activators, primary screen, NIH3T3-HGL cells, MG132 stress, luminescence, single point; NIH3T3-HGL HSF-1 luciferase reporter, 8 h; 100% = twice DMSO control signal; activation, % at 9 µM; hit rate 1.7% among 300,000; AID 504408, 2011;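 active = mean replicate activation of at least 50% with a set share of replicates each reaching 50%; inconclusive = only one of those two conditions met; inactive = mean below 50% and too few replicates reaching it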;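 also: 0% = median of the neutral control wells and 100% = twice that signal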
esBAF inh: Bmi1 luciferase reporter increase in mESCs, primary screen, esBAF inhibitor project, mouse ES cells, Bmi1 luciferase knock-in, single point; 24 h; 100% = twice the neutral-well signal; reporter increase, % at 12.5 µM; hit rate 2% among 350,000; AID 602393, 2012; in the data active = activation above about 40%; inconclusive = no clear call, values can overlap the other calls;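 also: 0% = median of the plate's neutral control wells and 100% = double that signal; a rise in the Bmi1 reporter signal indicates esBAF inhibition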
SMARCA2 activ: SMARCA2 (BRM) function activators, primary screen, cell-based, luminescence, high throughput. MG213 cells, MMTV-luciferase reporter, dexamethasone, overnight. activation, % at 9.1 µM. hit rate 1% among 370,000. AID 652017, 2013; in the data active = activation above about 7.8%;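 also: 0% = vehicle wells and 100% = reference activator wells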
MITF TRPM1 HTS: activators of MITF-driven TRPM1 promoter reporter, primary screen, cell-based, SK-MEL-5, luciferase, single point | hit rate 0.75% among 300,000 | activation, % at 12.5 µM | SK-MEL-5 TRPM1-promoter luciferase, 24 h; % of positive control, neutral wells = 0 | AID 588334, 2011;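 active = mean activation of at least 80% with every replicate also reaching 80%; inconclusive = mean reaches 80% but some replicate falls short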;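 also: 0% = neutral control wells and 100% = parthenolide positive control wells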
Wnt bcat act: Wnt/beta-catenin pathway activators, primary screen, cell-based, plate reader, single point. Wnt/beta-catenin reporter cell assay, activator. activation, % at 9.35 µM. hit rate 1.2% among 300,000; in the data active = activation above about 30%, passing the limit was not always enough; inconclusive = no clear call, values can overlap the other calls;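 also: 0% = neutral control wells and 100% = positive control wells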
Active calls of the source: *; u = inconclusive; x = no result shown. Shown are actives, neighbours in structure and some others; about 4.3% of the full set was active somewhere.

SMILES | HSF1 inh | HSF1 activator | esBAF inh | SMARCA2 activ | MITF TRPM1 HTS | Wnt bcat act
O=C(OCn1ncc(Cl)c(Cl)c1=O)c1ccccc1Cl | -94.5* | -95.4 | -68.7 | -10.0 | -109.9 | x
Cc1nc(-c2cccc(NC(=O)c3ccc(-n4nccc4C)cc3)c2)cs1 | x | x | 39.2 | -2.0 | 48.4 | 1.0
O=C(NCC(F)(F)F)[C@H]1[C@H](CO)[C@H]2Cn3c(cccc3=O)[C@H]2N1Cc1cccc(F)c1 | x | x | 0.6 | x | x | x
O=C(CCS(=O)(=O)c1ccccc1)N(CCCN1CCOCC1)c1nc2ccc(F)cc2s1 | 137.6 | 146.8* | -5.7 | 1.9 | 30.9 | 9.7
COc1cccc(Nc2nc(CC(C)=O)ns2)c1 | 15.1 | 30.5 | x | 3.1 | 14.2 | x
C[C@H](CO)N1C[C@H](C)[C@H](CN(C)C(=O)Cc2cccnc2)Oc2ncc(C#Cc3ccccc3F)cc2C1=O | x | x | -2.6 | x | x | x
COc1ccccc1NC(=O)Cn1nnc(C(=O)Nc2ccccc2)c1N | -2.6 | 4.7 | -2.8 | -3.3 | -13.4 | -0.6
Cc1ccc(Nc2c(N)c(=O)oc3ccccc23)cc1 | 97.5 | 161.2* | x | 0.1 | x | 26.2
CN(C)CC(=O)Nc1ccc2c(c1)[C@@H]1C[C@H](CC(=O)NCc3cc(F)ccc3F)O[C@@H](CO)[C@@H]1O2 | x | x | 4.9 | x | x | x
CCOC(=O)c1c(C)[nH]c(C=Nc2ccc(OC)cc2)c1O | -10.7 | -11.9 | u | -0.9 | 63.6 | 2.0
O=C(NCCc1ccccc1)C(c1cccs1)N(C(=O)c1csnn1)C1CC1 (stereo not given) | 2.4 | 14.8 | -1.4 | -1.1 | 7.1 | -4.0
Cc1noc(C)c1S(=O)(=O)N(C)C[C@H]1OCCCC[C@@H](C)Oc2ccc(NS(=O)(=O)c3ccc(F)cc3)cc2C(=O)N([C@@H](C)CO)C[C@H]1C | x | x | 0.9 | x | x | x
O=C(Nc1ccc(N2CCN(C(=O)c3ccccc3)CC2)cc1)c1ccc([N+](=O)[O-])o1 | 88.9 | 111.3* | x | -4.8 | -90.5 | -19.1
COc1ccc(CNC(=O)Cn2cccc2C(=O)c2ccccc2)cc1 | 12.7 | 18.8 | 53.0* | -1.0 | 67.7 | 7.1
CC(=O)c1ccc(NC(=O)Nc2cccc(Cl)c2)cc1 | 36.5 | 67.5* | x | -0.8 | 53.4 | x
CC(=O)N(CCC(c1ccccc1)c1ccco1)Cc1cccs1 (stereo not given) | 7.8 | 9.7 | 0.2 | -1.9 | -0.9 | -7.4
COc1ccc(NC(=O)c2cc(-c3ccco3)on2)cc1OC | 19.8 | 11.8 | 31.3 | -1.5 | 57.5 | 3.2
O=C(C[C@H]1C=C[C@H](NC(=O)Nc2ccc(F)cc2)[C@H](CO)O1)NCc1ccccn1 | x | x | 0.2 | x | x | x
O=[N+]([O-])c1cc([N+](=O)[O-])c(N2CCOCC2)cc1NCc1ccccc1 | 48.1 | 108.7* | 3.8 | 3.1 | -6.3 | -8.3
O=C(NCCn1ccc2ccccc21)c1ccc2c(c1)OCO2 | 36.0 | 39.0 | 52.1* | 4.5 | 77.1 | 38.0*
Cc1ccc(S(=O)(=O)Nc2cccc3ncccc23)s1 | 132.1 | 107.7* | 24.1 | x | -99.2 | x
NC(=O)c1c(NC(=O)c2ccccc2)sc2c1CCN(Cc1ccccc1)C2 | -2.0 | -3.0 | 25.1 | 1.2 | 4.1 | 8.2
Cc1ccsc1/C=N\NC(=O)c1ccc2c(c1)OCO2 | 5.3 | 29.1 | -1.7 | 1.1 | x | 39.4*
CCN(CC1CCCO1)C(=O)c1cc(COc2cc(C)c(Cl)c(C)c2)on1 (stereo not given) | 25.7 | 47.6 | 84.1* | -0.4 | 90.5* | 29.8
O=[N+]([O-])c1ccc(N2CCOCC2)cc1NCc1ccccc1 | x | x | -1.6 | 0.9 | x | x
SMILES | HSF1 inh | HSF1 activator | esBAF inh | SMARCA2 activ | MITF TRPM1 HTS | Wnt bcat act
CCNC(=O)C[C@H]1CC[C@@H]2[C@@H](COc3ccc(NC(=O)Nc4cccc(C)c4)cc3C(=O)N2C)O1 | x | x | -3.6 | x | x | x
CC(C)CC#Cc1ccc2c(c1)O[C@H](CN(C)C(=O)C1CCCCC1)[C@H](C)CN([C@@H](C)CO)S2(=O)=O | x | x | -16.3 | x | x | x
CCOC(=O)c1ccc(NC(=O)c2cccc(C)c2[N+](=O)[O-])cc1 | -5.5 | -18.3 | x | -0.2 | -5.2 | 28.5
CC(=O)C1=C(C)OC2(O)c3ccccc3C(=O)C12O (stereo not given) | 14.3 | 59.1* | x | -2.3 | x | -1.7
N#C/C(=C\c1ccccn1)c1nc2ccccc2s1 | 77.2 | 82.7* | 33.1 | 2.6 | -27.6 | 7.4
Cc1ccnn2c(-c3ccccc3)c3c(=O)n(C)c(=O)n(C)c3c12 | -3.3 | 4.3 | x | x | x | x
O=C(C1CC1)N1CCc2cc(Br)cc(S(=O)(=O)N3CCCCCC3)c21 | 6.3 | 20.0 | x | -3.8 | x | 41.5*
O=C(N/N=C/c1ccccc1)NC1CCCCC1 | 10.3 | 34.5 | x | 0.5 | 36.1 | x
Nc1c(C(=O)NCc2ccco2)nnn1-c1ccccc1 | 6.0 | -9.6 | 49.6* | -0.8 | 36.8 | 15.3
COc1ccc(N=C2C(=S)N(c3ccc(OC)cc3)C(=NS(=O)(=O)c3ccccc3)N2c2ccccc2)cc1 | x | x | x | 5.1 | 8.8 | 68.3*
O=C(C[C@H]1CC[C@H](NC(=O)C2CCC2)[C@H](CO)O1)NCc1ccccc1Cl | x | x | -0.1 | x | x | x
CN1CCN(CC(=O)Nc2nnc(-c3cccs3)s2)CC1 | -54.1* | -61.7 | x | -3.6 | 4.1 | 2.0
CC1(C)CC(=O)C=C(c2ccc(Oc3ccccc3)cc2)C1 | x | x | 68.4* | 4.1 | 70.3 | 26.4
CC(=O)NCCCOc1ccc([N+](=O)[O-])cc1Cl | 10.3 | 55.6* | 22.9 | 5.5 | 6.1 | 4.0
COc1ccc(/C=N/Nc2ccc([N+](=O)[O-])cc2)cc1O | 28.2 | 19.6 | 80.8* | 1.5 | 104.1* | 33.0*
O=c1c2ccccc2oc2ccc(C#CC3(O)CCCCC3)cc12 | -86.1* | -87.2 | -39.6 | -1.6 | -3.1 | -9.8
Cc1ccc(COc2ccc(/C=N/O)cc2)cc1 | 26.9 | 44.3 | x | 5.2 | 42.4 | 31.0*
O=C(O)CCC(=O)NNC(=O)c1cccc(Br)c1 | 11.3 | 34.0 | x | 3.9 | -3.2 | -5.7
C[C@@H]1CN([C@H](C)CO)C(=O)c2cc(-c3cccnc3)cnc2O[C@@H]1CN(C)C(=O)Cc1cccnc1 | x | x | 0.8 | x | x | x
COc1ccc(C(=O)NN/C(=N/S(=O)(=O)c2ccc(C)cc2)c2ccccc2)cc1 | 17.6 | 25.7 | x | -1.1 | 129.3* | 42.8*
CSCCC(=O)Nc1ccc(C(C)=O)cc1 | 2.5 | -0.5 | 53.3* | 4.4 | 39.2 | -0.6
C[C@@H]1CN([C@H](C)CO)C(=O)c2cccc(NS(=O)(=O)c3ccccc3)c2O[C@@H]1CN(C)C(=O)NC1CCCCC1 | x | x | 5.1 | x | x | x
CCOc1ccc(S(=O)(=O)NCCC(=O)OC(C)C(=O)N2CCc3ccccc32)cc1 (stereo not given) | 15.1 | 56.1* | 3.2 | -0.1 | x | x
COc1ccccc1C#Cc1cnc2c(c1)C(=O)N([C@@H](C)CO)C[C@H](C)[C@@H](CN(C)C(=O)c1ccc3c(c1)OCO3)O2 | x | x | 1.1 | x | x | x
O=C(O)CCC(=O)NCCn1c(-c2ccccc2)csc1=Nc1ccccc1 | 28.6 | 69.5* | 17.4 | -3.4 | 0.7 | 14.7
CC1(C(=O)NCCCNc2ncc(C(F)(F)F)cc2Cl)C=CC2(CCCCC2)N1C(=O)c1ccccc1 (stereo not given) | -69.0* | -76.7 | x | x | x | x
Oc1c(CN2CCCCC2)cc(Br)c2cccnc12 | -60.2* | -58.3 | -23.7 | 2.3 | -77.6 | x
